Most compounds without a hit are left out; they make up all but 6% or so of the library.
D1 antag = Antagonist of Human D 1 Dopamine Receptor: qHTS; D(1A) dopamine receptor (Homo sapiens), P21728; HEK293 TREx D1 cells, calcium flux, dopamine EC80; hits give low values; activity change, negative = inhibition, % at 10 µM; actives 3.2% (n = 360,000); AID 504652, 2011; in the data active means activity change below about -30%
Target sequence (P21728 whole entry, looked up): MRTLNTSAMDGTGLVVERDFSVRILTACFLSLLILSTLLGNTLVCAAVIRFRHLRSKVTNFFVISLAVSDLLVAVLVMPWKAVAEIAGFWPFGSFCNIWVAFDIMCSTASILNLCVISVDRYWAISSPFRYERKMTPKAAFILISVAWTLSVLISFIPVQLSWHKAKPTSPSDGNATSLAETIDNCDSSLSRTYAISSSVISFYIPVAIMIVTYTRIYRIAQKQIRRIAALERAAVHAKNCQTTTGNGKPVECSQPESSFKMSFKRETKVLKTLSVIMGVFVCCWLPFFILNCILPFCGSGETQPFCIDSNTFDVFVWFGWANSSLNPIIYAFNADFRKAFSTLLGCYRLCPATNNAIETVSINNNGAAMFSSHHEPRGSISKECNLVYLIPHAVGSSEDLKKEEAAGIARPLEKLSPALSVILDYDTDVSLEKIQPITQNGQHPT
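Cells carrying a force-coupled, tetracycline-inducible human D1 receptor report calcium flux. Each well gets a 10 s baseline, compound with 180 s monitoring, then an EC80 dopamine stimulus with a second 180 s kinetic read.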
DRD3 agonist = qHTS of D3 Dopamine Receptor Agonist: qHTS; D3R DiscoveRx beta-arrestin cells, luminescence, 90 min; actives 0.58% (n = 410,000); max activation, %; in the data active means max activation above about 30%
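Cells at 1500/well, incubated overnight, then treated with pinned compounds (dopamine as control) for 90 min at 37 degrees C. DiscoveRx reagent added for 30 - 60 minutes at room temperature; luminescence read.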
D3 antag = qHTS of D3 Dopamine Receptor Antagonist: qHTS. actives 2.5% (n = 360,000). D(3) dopamine receptor (Homo sapiens), P35462. D3R cells, DiscoveRx beta-arrestin luminescence, antagonist mode; hits give low values. max response, negative = inhibition, %; in the data active means max response below about -50%; inconclusive means no clear call, values can overlap the other calls
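Cells expressing the human receptor were seeded at 1500 cells/well, incubated overnight at 37 degrees C in 5% CO2, then exposed to library compounds with dopamine controls for 90 minutes at 37 degrees C before luminescent detection.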
D1 agonist = Allosteric Agonists of the Human D1 Dopamine Receptor: qHTS; D(1A) dopamine receptor (Homo sapiens), P21728; HEK293 T-REx D1 cells, calcium flux, agonist mode; activation, % at 2 µM; actives 1% (n = 360,000); AID 504660, 2011; in the data active means activation above about 30%
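Agonism was scored from calcium flux recorded over 180 s (1 read/s) after pintool compound addition, following a 10-cycle baseline. Cells were inducible force-coupled HEK293 TREx D1, plated overnight at 30 C and loaded with no-wash calcium dye.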
D1 PAM = Potentiators of Human D1 Dopamine Receptor: qHTS | HEK293 TREx D1 cells, calcium flux, dopamine EC20 potentiation | potentiation, % at 10 µM | actives 0.036% (n = 360,000) | AID 504651, 2011; in the data active means potentiation above about 30%
Chronic BCR inh = qHTS Assay to Find Inhibitors of Chronic Active B-Cell Receptor Signaling; ABC-DLBCL IkBa-CBG/CBR reporter, luminescence ratio, 4 h; AID 493014, 2011; actives 0.05% (n = 340,000); Potency, µM (titrated, usually from 46.1 µM), most hits filed as inhibitors; active means well fitted inhibition curve with a large enough effect in the signal ratio, with a control signal flat, not every such curve was filed as active; inconclusive means small, poorly fitted or top-dose-only effect, or effect the other way, or a change in a side signal; the % refers to the signal ratio
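Compounds up to 46 uM were incubated four hours with TMD8 cells whose green CBG68 luciferase is fused to IkappaBalpha; red CBR luminescence normalised the signal, and concentration-effect curves were fitted to fusion, red and ratio data.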
Large screens that a line does not name were inactive; ! = not active in a repeat.

O=S(=O)(c1cnc(Cl)c(Br)c1)N1CCc2ccccc21	D3 antag -53, Chronic BCR inh inconclusive
CC(C)c1cc2c(s1)c1cnn(Cc3ccccc3F)c(=O)c1n2C	none (no result: DRD3 agonist, D3 antag, Chronic BCR inh)
O=C(C1=C[C@@H](c2ccc(C(F)(F)F)cc2)C[C@@H](OCc2ccc(CO)cc2)O1)N1CCOCC1	none
CCNC(=S)N1CCN(c2ccc([N+](=O)[O-])cc2)CC1	none
CN(C)c1cc(NC(=O)CNC(C)(C)C)c(O)c2c1C[C@H]1C[C@H]3[C@H](N(C)C)C(=O)C(C(N)=O)=C(O)[C@@]3(O)C(=O)C1=C2O	none (no result: D1 antag, D3 antag, D1 agonist, D1 PAM, Chronic BCR inh)
Cc1ccc(CN2CCN(/N=C\c3cccc([N+](=O)[O-])c3)CC2)cc1	D3 antag -56
CN(C)CCCOC(=O)N1c2ccccc2C=Cc2ccccc21	D3 antag -61
COCCCNC(=O)CC(NS(=O)(=O)c1ccc(Cl)cc1)c1ccco1 (stereo not given)	none
Clc1cccc(CN2CCN(Cc3ccco3)CC2)c1	D3 antag -66
CN(Cc1nc(-c2ccccc2)no1)C(=O)c1ccc2c(c1)OCO2	D3 antag -50
CCCn1cc(S(=O)(=O)c2ccccc2)c(=O)c2cc(F)c(N3CCCC3)cc21	none (no result: D3 antag)
Cc1nc(C)c(-c2ccc(SCC(=O)Nc3ccccc3F)nn2)s1	none (no result: D3 antag, Chronic BCR inh)
CCCN1CCN(CCCNC(=O)C2CCCN(c3nc4ccc(OCC)cc4s3)C2)CC1 (stereo not given)	none
CCCC1(c2ccccc2)NC(=O)N(CC(=O)Nc2cc(S(=O)(=O)N3CCOCC3)ccc2Cl)C1=O (stereo not given)	D1 antag -30
O=C(Nc1nnc(-c2ccc(Cl)cc2)o1)c1nc2ccccc2s1	D3 antag -74
CCOc1ccc(C(=O)NCCc2sc(-c3ccc(F)cc3)nc2C)cc1	none (no result: D3 antag, Chronic BCR inh)
O=c1ccc2cc(O)c(O)cc2o1	D1 antag -41
O=C(Nc1ccc(N2CCOCC2)c(F)c1)c1cccs1	D1 antag -38, Chronic BCR inh inconclusive
COc1ccc(/C(C)=N/NC(=O)c2ccc(CSc3nncn3C)cc2)cc1	none
CCOC(=O)C1CCCN(C(=O)c2cc3c(C)nc4ccccc4c3o2)C1 (stereo not given)	DRD3 agonist 38.5, Chronic BCR inh inconclusive
CC(=O)c1cc2c(cc1NC(=O)CSc1nc3ccccc3o1)OCO2	D1 antag -35
CC1CCN(CCCCOc2ccccc2Br)CC1	D3 antag -54
COC(=O)c1ccc(NC(=O)CCS(=O)(=O)c2ccc(Br)s2)cc1	D1 antag -52!
CCN(CC)c1ncnc2c1ncn2[C@H]1CN(Cc2ccc3c(c2)OCO3)C[C@@H](CO)O1	none (no result: D1 antag, D1 agonist, D1 PAM, Chronic BCR inh)
O=C(CSCc1ccccc1)N/N=C/c1ccccc1OCc1ccccc1	none
Cc1cc(OCC(=O)Nc2ccncc2)ccc1Br	D1 antag -32.1
O=C(c1ccc2c(c1)N(Cc1cccc(Cl)c1)C(=O)c1ccccc1S2(=O)=O)N1CCc2ccccc21	none (no result: D3 antag)
CC(C)(C)c1ccc(S(=O)(=O)N(CCCN2CCOCC2)Cc2cccs2)cc1	D1 antag -33.0, D3 antag -66.7
OC1OC[C@@H](O)[C@H](O)[C@@H]1O (stereo not given in full)	none (no result: D1 antag, D3 antag, D1 agonist, D1 PAM, Chronic BCR inh)
O=[N+]([O-])c1ccccc1OCC(O)CN1CCN(CC(O)COc2ccccc2[N+](=O)[O-])CC1 (stereo not given)	D1 antag -46.2, D3 antag -93.5
COc1ccc(Nc2nc(-c3ccc(OC)cc3)cs2)cc1	Chronic BCR inh inconclusive
Cc1cccc(NC(=O)CSc2nnc(CNC(=O)c3c(F)cccc3Cl)o2)c1C	none (no result: D3 antag, Chronic BCR inh)
Nc1nc(SCc2ccccc2)c2[nH]cnc2n1	Chronic BCR inh inconclusive
COc1ccc(-c2noc(-c3ccc(NC(C)c4ccccc4)c([N+](=O)[O-])c3)n2)cc1OC (stereo not given)	none (no result: D3 antag, Chronic BCR inh)
O=C(NC(NC(=S)Nc1cc(Cl)ccc1Cl)C(Cl)(Cl)Cl)c1ccco1 (stereo not given)	D1 antag -40.4, D3 antag inconclusive, Chronic BCR inh inconclusive
CCc1ccc(/C=C2\SC(=S)N(CCC(=O)NCCCN3CCOCC3)C2=O)cc1	D1 antag -37, Chronic BCR inh inconclusive
COc1cc2c(-c3cc(F)cc(F)c3)c(-c3ccsc3)oc(=O)c2cc1OC	none (no result: D1 antag)
CC(=O)Nc1ccc(NC(=O)CSc2nnc(-c3ccccc3)n2Cc2ccc3c(c2)OCO3)cc1	D3 antag -103
CCCn1cc(S(=O)(=O)c2cccc(Cl)c2)c(=O)c2cc(F)c(N3CCN(CC)CC3)cc21	DRD3 agonist 63 (no result: D3 antag, Chronic BCR inh)
COc1ccccc1NS(=O)(=O)c1cc([N+](=O)[O-])ccc1N/N=C/c1sc(N2CCOCC2)nc1-c1ccccc1	D3 antag -84.1, D1 agonist 33.4
CC(=O)c1ccccc1C(=O)N1CCC(CCC(=O)NCc2ccc(F)cc2)CC1	none (no result: D1 antag, D1 agonist, D1 PAM, Chronic BCR inh)
CCOc1ccc2nc(N3CCCC(C(=O)N4CCN(CC)CC4)C3)sc2c1 (stereo not given)	D3 antag -65
Cc1ccc2occ(-c3cc(-c4ccc(Cl)cc4)nc4c3COc3ccccc3-4)c(=O)c2c1	none (no result: D3 antag, Chronic BCR inh)
CC(C)c1cc(C(=O)NNC(=S)NC2CCCCC2)cs1	D3 antag -53.0, Chronic BCR inh inconclusive
Cc1c(C(=O)N2CCOCC2)sc(NC(=O)c2ccc3c(c2)OCO3)c1C#N	D1 antag -34
CCc1cccc(CC)c1NC(=O)CO/N=C(\N)CC(=O)NC1CCCCC1	none
C=CC[N@@+]12CC[C@@]34c5ccccc5N5/C=C6/[C@H]7C[C@H]8[C@@]9(CC[N@@+]8(CC=C)C/C7=C/CO)c7ccccc7N(/C=C(/[C@@H](C[C@@H]31)/C(=C\CO)C2)[C@H]54)[C@@H]69	none (no result: D1 antag, D3 antag, D1 agonist, D1 PAM, Chronic BCR inh)
O=C(Nc1cccc2cccnc12)c1ccc(F)cc1	Chronic BCR inh inconclusive (no result: D3 antag)
c1ccc(CCN2CCN=C2Nc2ccccc2)cc1	D3 antag inconclusive, Chronic BCR inh inconclusive
CC1Nc2ncnc(N3CCN(c4ccccn4)CC3)c2N(Cc2ccccc2)C1=O (stereo not given)	D3 antag -106
COc1ccc(OC)c(NC(=O)CSc2nc(=O)n(CCN(C)C)c3c2CCC3)c1	Chronic BCR inh inconclusive (no result: D1 antag, D3 antag)
CN(C)c1ccc(/C=C2\SC(=O)N(CCc3nnc(N)s3)C2=O)cc1	D1 agonist 62, Chronic BCR inh inconclusive
COc1ccc(/C=C2\SC(N)=NC2=O)cc1	none
CC(=O)Nc1ccc(-c2ccnc3c2CC(C)(C(=O)NCc2cccc(Cl)c2)O3)cc1 (stereo not given)	none (no result: D1 antag, D1 agonist, D1 PAM, Chronic BCR inh)
Cc1ccc(-c2csc(NC(=O)CSc3nc4ccccc4o3)n2)cc1	D1 antag -35, Chronic BCR inh inconclusive
CN(CCO)CC(O)CN(c1ccccc1)c1ccccc1 (stereo not given)	D3 antag -51
